Measurements published in PubChem BioAssay.
For part of these data: Measured potencies and affinities stand elsewhere. Active and inactive are the calls of the source.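 The calls were made as follows, unless noted: active = membrane potential signal rise above negative control mean plus 3 SD in both duplicates, also active in the earlier TRPC4 screen; inactive = the rest.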

Tests used:
[1] = test system: TRPC4 beta (transient receptor potential cation channel C4), mouse; assay: TRPC4 cation channel opening, retest – cell-based, Fluo4 calcium, HEK293 TRPC4beta/mu-opioid, duplicates, 10 µM, confirmation (AID 2426;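 active = fluorescence ratio normalized to control raised more than 50% in primary screen plus both repeat runs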;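 as to activation: percent rise of integrated ratio over buffer wells lacking compound which define 0%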); settings: Fluo4 calcium fluorescence, at 10 µM; hits give high values
[2] = test system: transient receptor potential cation channel C4 beta (TRPC4), mouse; assay: TRPC4 cation channel opening, second retest – cell-based, second round, Fluo4, HEK293 TRPC4beta/mu-opioid, 1 µM, confirmation (AID 2461;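 active = primary screen active and over 50% activation in each of two duplicate runs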;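 as to activation: 0% = wells without test compound as baseline of integrated fluorescence ratio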); settings: Fluo4 calcium fluorescence, at 1 µM; hits give high values
[3] = test system: TRPC4 (transient receptor potential cation channel C4 beta), mouse; assay: potentiation of DAMGO EC20 TRPC4 response – cell-based, second round, Fluo-4, HEK293 TRPC4beta/mu-opioid, 1 µM, confirmation (AID 2554;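 active = primary screen hit whose fluorescence ratio, in both repeats, exceeds the weak agonist control mean by 3 SD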); settings: DAMGO EC20, Fluo-4 calcium flux, at 1 µM; hits give high values
[4] = test system: TRPC4 beta (transient receptor potential cation channel C4), mouse; assay: potentiation of DAMGO EC20 TRPC4 response – cell-based, Fluo-4, HEK293 TRPC4beta/mu-opioid, confirmation (AID 2555;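 active = primary screen hit whose calcium fluorescence ratio, in both repeats, exceeds the weak agonist control mean by 3 SD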); settings: DAMGO EC20, Fluo-4 calcium flux, at 10 µM; hits give high values
[5] = molecular target: Short transient receptor potential channel 4 (Mus musculus) (UniProt Q9QUQ5); assay: blockers of DAMGO-evoked TRPC4 calcium flux – cell-based, Fluo4, HEK293 TRPC4beta/mu-opioid, confirmation (AID 2636;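 active = calcium signal cut by more than 3 SD below the full-agonist control yet still positive, in both repeats and the earlier primary screen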); settings: at 10 µM; hits give high values
Short transient receptor potential channel 4 (Mus musculus), sequence (Q9QUQ5 whole entry, looked up): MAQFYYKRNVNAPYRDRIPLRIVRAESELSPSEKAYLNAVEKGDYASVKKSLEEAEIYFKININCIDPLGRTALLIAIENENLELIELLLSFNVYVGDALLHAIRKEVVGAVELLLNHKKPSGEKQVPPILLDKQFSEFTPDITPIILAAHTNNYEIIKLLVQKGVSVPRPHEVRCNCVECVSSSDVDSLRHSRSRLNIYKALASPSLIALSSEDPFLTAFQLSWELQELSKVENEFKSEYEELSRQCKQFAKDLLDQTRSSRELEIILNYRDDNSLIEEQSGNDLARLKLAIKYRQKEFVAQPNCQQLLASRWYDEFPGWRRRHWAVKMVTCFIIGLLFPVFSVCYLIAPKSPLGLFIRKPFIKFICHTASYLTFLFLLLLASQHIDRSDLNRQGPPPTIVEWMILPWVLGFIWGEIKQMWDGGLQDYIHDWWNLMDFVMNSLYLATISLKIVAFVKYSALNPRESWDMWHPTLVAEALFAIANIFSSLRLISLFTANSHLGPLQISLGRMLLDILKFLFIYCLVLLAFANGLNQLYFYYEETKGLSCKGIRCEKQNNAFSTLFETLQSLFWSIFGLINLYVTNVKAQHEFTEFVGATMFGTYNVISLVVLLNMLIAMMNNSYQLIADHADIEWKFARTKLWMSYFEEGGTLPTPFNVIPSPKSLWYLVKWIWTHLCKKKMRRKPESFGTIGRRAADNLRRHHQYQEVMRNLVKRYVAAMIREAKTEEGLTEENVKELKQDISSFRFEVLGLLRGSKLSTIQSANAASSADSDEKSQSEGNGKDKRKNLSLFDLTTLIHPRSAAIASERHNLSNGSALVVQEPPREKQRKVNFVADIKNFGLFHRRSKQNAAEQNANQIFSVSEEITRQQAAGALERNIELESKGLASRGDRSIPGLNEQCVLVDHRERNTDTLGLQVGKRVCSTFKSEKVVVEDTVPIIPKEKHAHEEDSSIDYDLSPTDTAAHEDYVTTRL

[6] = molecular target: Short transient receptor potential channel 4 (Mus musculus) (UniProt Q9QUQ5); assay: blockers of DAMGO-evoked TRPC4 calcium flux – cell-based, second round, Fluo4, HEK293 TRPC4beta/mu-opioid, 1 µM, confirmation (AID 2637;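 active = calcium signal ratio cut to more than 3 SD under the fully stimulated control mean yet still positive, in both repeats and the primary screen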); settings: at 1 µM; hits give high values
[7] = molecular target: Short transient receptor potential channel 4 (Mus musculus) (UniProt Q9QUQ5); assay: potentiation of DAMGO-evoked TRPC4 calcium signal – cell-based, HEK293 TRPC4/mu-opioid, Fluo-4 calcium, EC20 DAMGO, dose response (AID 434941;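 active = earlier screen potentiator hit that boosts the TRPC4 ion channel at some dose, with a dose response; inactive = no potentiation, no dose response, or not a prior hit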;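 also: calcium entry triggered by an EC20 dose of DAMGO at the co-expressed mu-opioid receptor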)
[8] = molecular target: Short transient receptor potential channel 4 (Mus musculus) (UniProt Q9QUQ5); assay: block of DAMGO-driven TRPC4 calcium entry – cell-based, HEK293 TRPC4/mu-opioid, Fluo-4 calcium, dose response (AID 434942;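 active = primary screen inhibitor hit that blocks the TRPC4 channel at some tested dose, yielding a dose curve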)
[9] = molecular target: Short transient receptor potential channel 6 (Mus musculus) (UniProt Q61143); assay: TRPC6 blockade by TRPC4 inhibitor hits – cell-based, HEK293, membrane potential dye, duplicate, selectivity assay for TRPC4 inhibitor project, confirmation (AID 434948;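 active = active in primary screen and both duplicates, each dropping signal beyond three positive-control SD with fluorescence still positive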); settings: HEK293 TRPC6, membrane potential dye fluorescence, at 10 µM, stimulated with maximal-effect acetylcholine; hits give high values
Short transient receptor potential channel 6 (Mus musculus), sequence (Q61143 whole entry, looked up): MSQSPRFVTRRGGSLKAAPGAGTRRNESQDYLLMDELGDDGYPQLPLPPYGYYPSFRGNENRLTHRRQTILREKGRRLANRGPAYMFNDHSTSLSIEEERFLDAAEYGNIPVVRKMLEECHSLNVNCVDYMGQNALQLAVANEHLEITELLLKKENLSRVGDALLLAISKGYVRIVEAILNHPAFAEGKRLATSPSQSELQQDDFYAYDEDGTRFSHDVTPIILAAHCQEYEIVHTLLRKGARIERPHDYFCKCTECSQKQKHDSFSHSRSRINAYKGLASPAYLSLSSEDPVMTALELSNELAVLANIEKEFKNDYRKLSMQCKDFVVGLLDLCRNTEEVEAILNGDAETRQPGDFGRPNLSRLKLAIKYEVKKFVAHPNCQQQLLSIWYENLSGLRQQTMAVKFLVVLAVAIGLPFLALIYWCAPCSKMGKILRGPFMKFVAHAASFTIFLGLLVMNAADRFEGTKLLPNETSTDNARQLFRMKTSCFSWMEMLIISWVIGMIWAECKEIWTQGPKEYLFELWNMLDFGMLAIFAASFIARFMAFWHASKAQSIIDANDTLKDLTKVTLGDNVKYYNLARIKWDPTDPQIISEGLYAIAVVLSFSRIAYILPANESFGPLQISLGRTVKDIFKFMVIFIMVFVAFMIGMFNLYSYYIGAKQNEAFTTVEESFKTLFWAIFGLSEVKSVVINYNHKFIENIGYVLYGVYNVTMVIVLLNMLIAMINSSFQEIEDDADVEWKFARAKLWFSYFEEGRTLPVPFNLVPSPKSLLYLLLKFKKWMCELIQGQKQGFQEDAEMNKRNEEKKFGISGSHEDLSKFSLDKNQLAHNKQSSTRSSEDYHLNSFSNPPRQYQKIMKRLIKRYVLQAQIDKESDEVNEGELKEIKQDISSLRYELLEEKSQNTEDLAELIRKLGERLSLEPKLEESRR

[10] = molecular target: Short transient receptor potential channel 6 (Mus musculus) (UniProt Q61143); assay: TRPC6 opening by TRPC4 activator hits – cell-based, HEK293, membrane potential dye, duplicate, selectivity assay for TRPC4 activator project, confirmation (AID 434950); settings: HEK293 TRPC6, membrane potential fluorescence, at 10 µM; activation: hits give high values; outcome: activation;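 as to activation: 0% = buffer only wells and 100% = acetylcholine maximal-effect wells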
[11] = molecular target: Short transient receptor potential channel 6 (Mus musculus) (UniProt Q61143); assay: positive modulators of mouse TRPC6 channel – HEK293 cells, membrane potential dye, duplicate, selectivity assay for TRPC4 potentiator project, confirmation (AID 434952;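 active = compound raising the membrane signal above positive-control mean plus 3 SD in both repeats, and a primary screen hit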); settings: HEK293 TRPC6, membrane potential dye fluorescence, at 10 µM, maximal acetylcholine added after compound; hits give high values
[12] = molecular target: Short transient receptor potential channel 4 (Mus musculus) (UniProt Q9QUQ5); assay: calcium flux activators in TRPC4/5HT1a cells, counter-screen for TRPC4 activator project, cell-based, second counter screen, HEK293 TRPC4/5HT1a, Fluo-4 (AID 434977;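 active = calcium signal rise above buffer-control mean plus 5 SD in both duplicates, and also a hit in the primary screen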;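 as to activation: plate controls were assay buffer for no effect and maximal serotonin response for full effect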); settings: Fluo-4 calcium flux, at 10 µM; hits give high values
[13] = serotonin-gated TRPC4 signal block – cell-based, second counter screen, HEK293 TRPC4/5HT1a, Fluo-4, counter-screen for TRPC4 inhibitor project, confirmation (AID 434978;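 active = primary screen active whose calcium signal fell more than 3 SD beyond the full-serotonin control mean in both duplicate plates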;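 also: serotonin given first at submaximal then at maximal dose after compound preincubation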); settings: Fluo-4 calcium flux, at 10 µM, serotonin added to trigger calcium flux; hits give high values
[14] = test system: TRPC4 (mouse), co-expressed with 5HT1a in HEK293; assay: enhancement of serotonin-evoked TRPC4 response – cell-based, second counter screen, HEK293 TRPC4/5HT1a, Fluo-4, counter-screen for TRPC4 potentiator project, confirmation (AID 434979;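 active = signal rise over 3 SD above mean of control wells given weak agonist, in both repeats and first screen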); settings: Fluo-4 calcium flux, at 10 µM, serotonin added at its EC20 dose; hits give high values
[15] = nonspecific calcium rise without TRPC4 – cell-based, HEK293 mu-opioid receptor line, counter-screen for TRPC4 activator project, confirmation (AID 449723;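 active = hit in primary screen, with calcium signal over 5 SD above buffer well mean in both duplicates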;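 also: counter screen cells carry the mu-opioid receptor alone and lack TRPC4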); settings: HEK293 mu-opioid cells, Fluo-4 calcium fluorescence, at 10 µM; hits give high values
[16] = nonspecific potentiation of DAMGO calcium response – cell-based, HEK293 mu-opioid receptor line, counter-screen for TRPC4 allosteric potentiator project, confirmation (AID 449724;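 active = calcium signal rise more than 3 SD above the low-dose agonist control mean, in both duplicate plates and the primary screen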); settings: HEK293 mu-opioid receptor cells, Fluo-4 calcium flux, at 10 µM, compound added before EC20 DAMGO stimulus; hits give high values

Measured: activation

CN1CCN(c2ccc(NC(=O)c3ccc(-c4cccc([N+](=O)[O-])c4)o3)cc2)CC1
active: [1] 87%
inactive: all other assays above

OCC1(CC2CCCCO2)CCN(Cc2ccccc2-c2ccco2)CC1 (stereo not given)
inactive: all assays above

O=C(O)C1C2C=CC(C2)C1C(=O)NC1CCN(Cc2ccccc2)CC1 (stereo not given)
active: [1] 155% | [10] 32% | [12] 44.3%
inactive: all other assays above

CN1CCCC(OC(=O)c2cc(Br)ccc2Cl)C1 (stereo not given)
active: [1] 116% | [2] 87% | [10] 47% | [12] 43.7%
inactive: all other assays above

O=C(CC1C(=O)NCCN1Cc1ccc(-c2ccccc2)cc1)NCCc1ccccn1 (stereo not given)
active: [1] 142% | [12] 34%
inactive: all other assays above

COc1ccc(C(CNC(=O)c2cccc(Br)c2)N2CCCC2)cc1 (stereo not given)
active: [10] 61.5%
inactive: all other assays above

CCCN(CCC)CCCNC(=O)c1ccc2c(Cl)c3c(nc2c1)CCC3
active: [1] 90% | [2] 89% | [10] 27% | [12] 105%
inactive: all other assays above

O=C(Nc1ccc(Cl)cc1)N1CCC(c2nc(-c3cccs3)no2)CC1
active: [1] 158% | [12] 46.6%
inactive: all other assays above

CCn1c(N2CCN(S(=O)(=O)CC)CC2)nc2ccccc21
active: [1] 96% | [12] 19.2%
inactive: all other assays above

CN(CCc1ccccn1)C(=O)CC1C(=O)NCCN1Cc1ccc(-c2ccccc2)cc1 (stereo not given)
active: [1] 130% | [10] 42.5% | [12] 31.3%
inactive: all other assays above

CN(C)C(CNC(=O)Nc1cccc(Cl)c1)c1cccnc1 (stereo not given)
active: [2] 106% | [10] 30.5%
inactive: all other assays above

CCN1CCN(c2ccc(S(=O)(=O)N3CCCCC3)cc2NC(=O)CC(C)c2ccccc2)CC1 (stereo not given)
active: [1] 140%
inactive: all other assays above

COc1ccc(C(CNC(=O)Cc2cccs2)N(C)C)cc1 (stereo not given)
active: [1] 102% | [2] 103% | [10] 36.5%
inactive: all other assays above

CCCCN(CC)CCNC(=O)c1cc2c(-c3ccc(Cl)cc3)nn(C)c2s1
active: [12] 20.5%
inactive: all other assays above

COc1c2c(cc3c1C(CC(O)Cc1ccccc1)N(C)CC3)OCO2 (stereo not given)
active: [1] 110% | [10] 43%
inactive: all other assays above
